Test results taken from PubChem BioAssay AID1903 (Southern Research Specialized Biocontainment Screening …, 2009).
Out of some 310,000 compounds screened, about 1,200 (0.39%) were called active. How the calls were made is not given here. Only a sample is shown. Potency and affinity values are given separately.

Target: Large T antigen (Simian virus 40) (UniProt P03070)
Assay: TAg ATPase/helicase activity blockers – biochemical (AID 1903)
Details: SV40 large T antigen ATPase/helicase inhibition assay; at 20 µM; hits give high values

Sequence of Large T antigen (Simian virus 40) (P03070 whole entry, looked up): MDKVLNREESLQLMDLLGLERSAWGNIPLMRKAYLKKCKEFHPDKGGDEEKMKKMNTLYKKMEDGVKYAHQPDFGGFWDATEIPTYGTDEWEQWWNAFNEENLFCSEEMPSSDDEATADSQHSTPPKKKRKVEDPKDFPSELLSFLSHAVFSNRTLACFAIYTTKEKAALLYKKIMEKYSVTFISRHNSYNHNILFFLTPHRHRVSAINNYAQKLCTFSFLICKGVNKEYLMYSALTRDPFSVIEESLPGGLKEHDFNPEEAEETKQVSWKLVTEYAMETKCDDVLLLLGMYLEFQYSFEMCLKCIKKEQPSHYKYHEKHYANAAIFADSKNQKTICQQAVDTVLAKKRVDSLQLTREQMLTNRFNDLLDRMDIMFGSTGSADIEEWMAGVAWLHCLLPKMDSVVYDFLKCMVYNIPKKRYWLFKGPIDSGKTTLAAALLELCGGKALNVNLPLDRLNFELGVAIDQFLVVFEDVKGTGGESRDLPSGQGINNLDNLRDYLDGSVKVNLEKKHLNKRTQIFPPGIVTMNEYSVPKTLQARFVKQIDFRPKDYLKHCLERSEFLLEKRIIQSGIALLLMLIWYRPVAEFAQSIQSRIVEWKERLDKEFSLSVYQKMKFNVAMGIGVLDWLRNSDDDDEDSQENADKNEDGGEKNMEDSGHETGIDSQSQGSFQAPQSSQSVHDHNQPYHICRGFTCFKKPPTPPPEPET

inhibition, inactive:
COc1ccc(C(CNC(=O)c2ccc(S(=O)(=O)Nc3ccc(F)cc3)cc2)N(C)C)cc1 (centres undefined) -1%, CC(=O)Nc1ccc(S(=O)(=O)NCCC(=O)OCC(=O)N2CCN(C(=O)c3ccco3)CC2)cc1 2.76%, COc1ccc(OC)c(-c2csc3nnc(SCC(=O)Nc4ccc(NC(C)=O)cc4)n23)c1 3.77%, C=CCC(C(=O)NC(C)c1ccccc1)C(=O)NC(C)c1ccccc1 (centres undefined) 0.99%, CCOc1cc(N2C(=O)CC3CS(=O)(=O)CC32)c(OCC)cc1NC(=O)c1ccccc1 (centres undefined) -8.08%, CCOc1cc(NC(=O)c2ccccn2)c(OCC)cc1NC(=O)c1ccccc1 8.84%, CCCSc1nnc(N)s1 14.6%, CCN1C(=O)c2ccccc2Sc2ccc(C(=O)NCCC(C)C)cc21 18.1%, CCOC(=O)C1CCCN(S(=O)(=O)Cc2ccc(Cl)cc2)C1 (centres undefined) 5.43%, NNC(=O)C(=O)Nc1ccc(Cl)c(Cl)c1 4.78%, Cc1ccc(NC(=O)C(=O)NN)cc1 4.15%, Cc1ccc(N=C2C(=O)Nc3ccc(Br)cc32)cc1 4.2%, COC(=O)CN1C(=O)C(C)(C)Oc2ccc(C(=O)Nc3ccccc3F)cc21 -0.69%, Cc1csc(N/N=C/c2ccc([N+](=O)[O-])cc2)n1 12%, O=[N+]([O-])c1cc(/C=N\Nc2nc(-c3ccccc3)cs2)ccc1O 14.1%, O=C(c1ccc2c(c1)OCCO2)C1CCN(S(=O)(=O)c2ccc(F)cc2)CC1 0.84%, Cc1nnc(C)n1/N=C/c1cccs1 13.5%, S=c1[nH]nc(-c2cc(-c3ccccc3)n[nH]2)n1/N=C/c1cccs1 10.5%, Cc1cc(C)n(/N=C/c2c[nH]c3ccccc23)c(=O)c1 0.69%, Fc1ccc(-c2n[nH]c(=S)n2/N=C/c2c[nH]c3ccccc23)cc1 1.41%, CCCCn1c(O)c(N=NC(=O)c2ccccc2NS(=O)(=O)c2cccs2)c2ccccc21 14.3%, O=c1ccc(S(=O)(=O)N2CCC(Cc3ccccc3)CC2)c[nH]1 7.63%, CN(CCNC(=O)CCNC(=O)Cn1ccc2ccccc2c1=O)Cc1ccccc1 15.1%, Nc1nc(SCc2cccc([N+](=O)[O-])c2)n[nH]1 4.99%, C=CCn1c(SCC(=O)Nc2ccc(C(=O)O)cc2)nnc1-c1cccnc1 8.53%, CCn1c(SCC(=O)OC)nnc1-c1ccc(C)cc1 22.5%, CCn1c(SCC(=O)c2ccc(C)cc2)nnc1-c1ccncc1 3.96%, CCn1c(SCC(=O)C(C)(C)C)nnc1-c1ccccc1OC -1.72%, C=CCn1c(SCC(=O)NC2CCCC2)nnc1-c1cccnc1 3.08%, C=CCn1c(SCC(=O)c2ccc(OC)cc2)nnc1-c1cc2cccc(OC)c2o1 6.55%, C=CCn1c(SCC(=O)Nc2ccc3c(c2)OCO3)nnc1-c1ccccc1OC 1.62%, CCn1c(SCC(=O)O)nnc1-c1ccccc1OC 1.77%, O=C1OCc2cc(NC(=O)C3CCCCC3)ccc21 2.69%, COc1cccc(-c2cc(CC3(O)CCN(CCCc4ccccc4)CC3)on2)c1 8.74%, Cc1ccc(S(=O)(=O)N2CCN(S(=O)(=O)N(C)C)CC2)c(C)c1 3.46%, COc1ccc(-n2c(C)cc(-c3csc(NC(=O)c4ccc(S(=O)(=O)N(C)C)cc4)n3)c2C)cc1 11.5%, Cc1c(CC(=O)NCCCC(=O)O)c(=O)oc2cc3oc4c(c3cc12)CCCC4 10%, CC(C)CCNC(=O)C1CC(=O)N(C2CCCC2)C1 (centres undefined) -3.66%, S=C(NCC1CCCO1)Nc1ccc(Cl)c(Cl)c1 (centres undefined) 13.5%, Cc1ccc(CCN2CC(C(=O)NCCCN3CCN(C)CC3)CC2=O)cc1 (centres undefined) 3.28%, c1ccc(-n2nnnc2-n2nnc3ccccc32)cc1 9.04%, Cc1cccc2cc3c(nc12)SC(=NCC1CCCO1)N(Cc1ccco1)C3 (centres undefined) 26%, COCCN=C1Sc2nc3ccc(C)cc3cc2CN1Cc1ccco1 19.9%, Oc1ccc(-c2csc(Nc3ccccn3)n2)cc1 22.2%, Cc1csc(Nc2cccc3ccccc23)n1 11.9%, Cc1cccc(Nc2nc(-c3ccc(O)c(O)c3)cs2)n1 30.3%, c1ccc(-c2csc(Nc3ncccn3)n2)cc1 0.05%, Cc1ccc(Nc2nc(-c3ccc(F)cc3)cs2)nc1 9.89%, Oc1ccc(-c2csc(Nc3ncccn3)n2)cc1 6.13%, c1ccc(-c2csc(Nc3ccccn3)n2)cc1 9.23%, Cc1ccnc(Nc2nc(-c3ccc(O)c(O)c3)cs2)c1 32.9%, Cc1c(/C(Cc2ccccc2)=N/O)c2ccccc2n1C 15.5%, COc1ccccc1N(Cc1ccccc1)S(=O)(=O)c1cccc(C(=O)Nc2cc(C)ccn2)c1 11.2%, O=C(Nc1ccc2c3c(cccc13)CC2)c1ccc(Br)o1 -1.82%, O=C(COC(=O)c1cc(S(=O)(=O)N2CCOCC2)ccc1Cl)Nc1ccc2c(c1)OCO2 -0.55%, O=C(Cn1nnc2ccccc21)NC1CCCCC1 7.66%, CC(C(N)=O)N1c2cccc3cccc(c23)S1(=O)=O (centres undefined) 5.84%, Cc1cc(C)c(OCC(=O)Nc2ccccn2)c([N+](=O)[O-])c1 4.36%, COCCCNC(=O)c1ccc2c(=O)n(Cc3ccc(OC)cc3)c(=O)[nH]c2c1 17.4%, COc1ccc(CCNC(=O)CNC(=O)Cn2cnc3sc(C)c(C)c3c2=O)cc1OC -8.68%, COc1ccc(Nc2ccc(Nc3ccc(OC)cc3)nn2)cc1 10.9%, COc1ccc(Nc2c(C)cccc2C)cc1 -1.03%, O=C(O)CC1c2ccccc2CCN1S(=O)(=O)c1ccccc1 (centres undefined) 16.2%, CCOCCc1nnc(NC(=O)Cc2ccc(Br)cc2)s1 4.12%, O=C(Cc1n[nH]c(=O)[nH]c1=O)N/N=C/c1cccc(O)c1 9.95%, Cc1ccc(Oc2nc3ccccc3n3c(C)nnc23)c(C)c1 1.35%, CCN(CC(=O)NC(=O)NC1CCCC1)Cc1ccccc1 14.2%, COc1cc(-c2nc3cnccn3c2Nc2ccc(C)cc2)ccc1O 37%, COc1cc(-c2nc3cnccn3c2Nc2ccc(C(C)C)cc2)ccc1O 9.43%, c1ccc(-c2nc3cnccn3c2Nc2ccc3c(c2)OCCO3)cc1 9.23%, c1cn2c(Nc3ccc4c(c3)OCCO4)c(-c3ccc(N4CCOCC4)cc3)nc2cn1 29.1%, Cc1ccc(-c2nc3cnccn3c2Nc2ccc3c(c2)OCO3)cc1 25.3%, COc1ccc(-c2nc3cnccn3c2Nc2ccc3c(c2)OCO3)cc1 21.4%, Fc1ccc(-c2nc3cnccn3c2NC2CCCC2)cc1 3.13%, Clc1ccc(-c2nc3cnccn3c2NC2CCCC2)cc1 8.26%, CC(=O)c1c(C)[nH]c(C(=O)OCc2c(F)cccc2Cl)c1C 20.8%, CN(C)C(=O)c1cn(-c2ccccc2)nc1-c1cc2ccccc2o1 0.09%, CCCC1CCC(c2ccc(/C(N)=N/O)cc2)CC1 (centres undefined) 4.39%, CC(=O)NC(N1CCCCC1)C(F)(F)C(F)(F)C(F)(F)C(F)F (centres undefined) -2.22%, Cc1c(Cl)cccc1NC(=S)N(CCCN1CCOCC1)Cc1cccs1 3.79%, Oc1ccc(-c2nc3ncccn3c2Nc2ccc3c(c2)OCCO3)cc1 13.3%, Clc1ccc(-c2nc3ncccn3c2Nc2ccc3c(c2)OCO3)cc1 7.55%, CC(C)OC(=O)/C(=C/c1ccc2c(c1)c1ccccc1n2C)NC(=O)c1ccccc1 3.18%, COc1ccc2c(c1)-c1nc(/N=C/c3c(O)ccc4ccccc34)sc1CC2 23.1%, COc1ccc2c(c1)-c1nc(/N=C/c3ccc(O)cc3)sc1CC2 15.8%, Cn1nc(-c2ccccc2)cc1NC(=O)C1CCCCC1 5.74%, Nc1ccc(C(=O)c2cccs2)cc1 6.86%, Cc1ccc(C(=O)c2cc(C)sc2N)cc1 19.1%, CSC1=NSC2=NC(=O)/C(=C/c3coc4ccc(O)cc4c3=O)C(=N)N12 17.7%, CCSC1=NSC2=NC(=O)/C(=C\c3coc4ccccc4c3=O)C(=N)N12 28.2%, CSC1=NSC2=NC(=O)/C(=C/c3coc4ccccc4c3=O)C(=N)N12 12.2%, N=C1/C(=C\c2coc3ccccc3c2=O)C(=O)N=C2SC=CN12 34.7%, N=C1/C(=C/c2coc3ccccc3c2=O)C(=O)N=C2SC(c3ccco3)=NN12 51.6%, CC(C)CSC1=NSC2=NC(=O)/C(=C\c3coc4ccccc4c3=O)C(=N)N12 13.7%, COc1ccccc1N1CCN(C(=O)c2oc3ccc(F)cc3c2C)CC1 -1.49%, Cc1ccc(SC(CC(=O)c2ccc(C)cc2)C(=O)O)cc1 (centres undefined) 19.4%, O=C(CC(Sc1ccc(Br)cc1)C(=O)O)c1ccc(F)cc1 (centres undefined) 7.72%, CN1C(=O)C2C(c3ccc(N(C)C)cc3)NN(Cc3ccccc3)C2C1=O (centres undefined) 19.9%, COc1ccc(C2=NN(Cc3ccccc3)C3C(=O)NC(=O)C23)cc1 (centres undefined) 4.68%
